{"source": "PubChem BioAssay (NCI)", "note": "Where “and” joins values, the source holds several entries; their conditions need not be identical. Equal entries are not always repeated. About 83,000 compounds went through this panel and 20% of them were active in at least one assay; those are over-represented in the sample as a whole.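 96-well plates, one dose, 48 hours. Percent growth reported; active if below 10.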 Calls of active or inactive are those of the source.", "data": [{"test_system": "HL-60(TB) leukemia", "assay": "NCI-60 one-dose screen, 48 h (100 = growth as untreated, 0 = no growth, -100 = all killed)", "settings": "10 µM unless noted", "values": [{"smiles": "COc1cccc2c1nc1cccc(OC)c1[n+]2[O-]", "growth": "0.0729% (active)"}, {"smiles": "CC1=C/C(=C(\\c2ccc(N(C)C)cc2)c2ccc([N+](C)(C)C)cc2)C=CC1=[N+](C)C", "growth": "98.6% (inactive)"}, {"smiles": "C#Cc1cccc(NC(=O)c2ccccc2NC(=O)CCl)c1", "growth": "91.6% [8.25 µM] (inactive)"}, {"smiles": "CC12CCCCC1C(C(N)=O)C(=O)O2", "note": "(centres undefined)", "growth": "102% (inactive)"}, {"smiles": "COc1ccc(C)cc1NC(=O)SC(C)C", "growth": "94.7% [100 µM] (inactive)"}, {"smiles": "Cc1cc(O)c(C(C)C)cc1N", "growth": "83.9% (inactive) and 122% (inactive)"}, {"smiles": "Cc1ccc2oc(=O)cc(-c3nc4ccc([N+](=O)[O-])cc4[nH]3)c2c1", "growth": "53.1% (inactive)"}, {"smiles": "COc1cc(/C=C/C(=O)c2cccc(Nc3nc(Nc4ccccc4)nc(Nc4ccccc4)n3)c2)cc(OC)c1OC", "growth": "9.01% (active)"}, {"smiles": "COc1cc2cc(Oc3ccc(NC(=O)Nc4cc(C(F)(F)F)cc(C(F)(F)F)c4)cc3)c(C)nc2cc1OCCN1CCOCC1", "growth": "1.68% (active)"}, {"smiles": "O=C(CCCCCCN1CC(=O)N2[C@H](c3cc(Br)cs3)c3[nH]c4ccccc4c3C[C@H]2C1=O)NO", "growth": "4.98% (active)"}, {"smiles": "COc1ccccc1C(C)=O", "growth": "105% (inactive) and 102% (inactive)"}, {"smiles": "COc1ccc(OC)c(NC(=O)c2cc(S(=O)(=O)N3CCc4ccccc43)ccc2OC)c1", "growth": "107% (inactive)"}, {"smiles": "CN1C(=O)N(C)C2Nn3c(s/c(=C\\c4ccc(Cl)cc4Cl)c3=O)=NC21", "note": "(centres undefined)", "growth": "41.5% (inactive)"}, {"smiles": "COc1ccc(/C=N\\NC(=O)c2cc(-c3ccc(Br)cc3)n(-c3ccc(S(N)(=O)=O)cc3)n2)cc1", "growth": "33.5% (inactive)"}]}]}
